Measured values published in PubChem BioAssay (NCI).
The panel holds about 83,000 compounds, 20% with a hit somewhere; the sample as a whole holds those more often.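 Testing used 96-well plates and a 48-hour single-concentration exposure. Example: -40 means 40% of the starting cells died.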 Values without a mark were called inactive. Calls of active or inactive are those of the source. How the source made its calls: active means growth percent below 10; inactive means the rest.

Each molecule was assayed on CCRF-CEM leukemia (assay: NCI-60 one-dose screen, 48 h (100 = growth as untreated, 0 = no growth, -100 = all killed)). Conditions: 10 µM unless noted.
In the case of `O=C(O)Cc1ccccn1`, the growth is reported as 101%.
`CC(C)(C)CC1(C)NC(=O)NC1=O` (configuration not stated) was tested, and the growth was -59.7% (active).
In the case of `COc1cc(CC#N)c([N+](=O)[O-])cc1OC`, the growth is reported as 103%.
Work on `CN(C)CCOC(=O)Nc1ccc(Cc2ccc(NC(=O)OCCN(C)C)cc2)cc1` yielded a growth of 51.3% [100 µM].
`Cc1cc2nc(C)c(C)nc2cc1C` gave a growth of 102%.
In the case of `CCCCc1ccc2nc(NC(=O)OC)[nH]c2c1`, the growth is reported as -15.5% (active).
`NCC(O)C(O)C(O)C(O)CO` (configuration not stated) showed a growth of 89.8%.
`CCNc1ccc2ccccc2c1N=Nc1ccc(N=Nc2ccccc2)cc1` showed a growth of 95.8%.
Molecule `O=Cc1ccc(O)c(O)c1` has a growth of 57.8%.
For `CC(=O)C1C(=O)C(=O)N(c2cccc([N+](=O)[O-])c2)C1=O` (configuration not stated), the growth was 106%.
For `C1Cc2onc(-c3noc4c3CCC4)c2C1`, the growth was 101%.
In the case of `O=C(O)c1cc(I)ccc1O`, the growth is reported as 99.3%.
For `C=CCS(C)(=O)=O`, the growth was 110%.
Work on `O=C(OCc1ccccc1)n1nnc2ccccc21` yielded a growth of 111%.
With `CC(=O)N=c1ccc2nc3c(cc(N)c4ccccc43)oc-2c1` the growth was -11.5% (active).
Molecule `CN1CCCN(C(c2ccccc2)c2ccc(Cl)cc2)CC1` (configuration not stated) has a growth of 103%.
In the case of `COc1ccc(/C=C\C(=O)/C=C/c2ccc(OC)cc2)cc1`, the growth is reported as 37.4%.
In the case of `CCOC(=O)c1ccc(NC(C)=O)o1`, the growth is reported as 98.8%.
For `CCOC(=O)c1cc(Cl)c(O)c(Cl)c1`, the growth was 90.8%.
For `NNc1ncccn1`, the growth was 109%.
`CCCC1OC(c2ccco2)OCC1CC` (configuration not stated) was tested, and the growth was 93%.
In the case of `Cc1ccc(N2C(=O)c3cccc4c(N)c(S(=O)(=O)O)cc(c34)C2=O)cc1`, the growth is reported as 100%.
Molecule `Clc1ncnc2nc[nH]c12` has a growth of 103%.
In the case of `C/C(=N\Nc1ccc([N+](=O)[O-])cc1[N+](=O)[O-])c1ccc(Br)cc1`, the growth is reported as 96.5%.
`N#Cc1ccc(OC(=O)Nc2c(Cl)cc(Cl)cc2Cl)cc1` was tested, and the growth was 99.3%.
`Nc1ncnc2c1ncn2C1OC(CO)C2OC21` (configuration not stated) was tested, and the growth was 105%.
With `CN(C)c1ccc(/C=C/C(=O)c2ccc(NC(N)=O)cc2)cc1` the growth was 92.8%.
For `NC(=O)N1CCOCC1`, the growth was 88.9%.
With `CN1C(=O)NC(c2ccc(Cl)cc2)(c2ccc(Cl)cc2)C1=O` the growth was -30.3% (active).
Molecule `Cc1ccc(C)c(CN(C)C)c1O` has a growth of 135%.
`O=C(OCC1CCCO1)c1ccc([N+](=O)[O-])cc1` (configuration not stated) showed a growth of 94.2%.
Work on `S=C(NCc1ccccc1)N1CCC(CCCC2CCN(C(=S)NCc3ccccc3)CC2)CC1` yielded a growth of 88.8%.
`N#Cc1ccc2nc[nH]c2c1` showed a growth of 115%.
Work on `O=S(=O)(O)c1cccc2cccnc12` yielded a growth of 103%.
In the case of `O=S(=O)(O)c1cccnc1`, the growth is reported as -41.7% (active).
In the case of `S=CN1CCCCC1`, the growth is reported as 110%.
`Cc1ccccc1CC(N)C(=O)O` (configuration not stated) gave a growth of 110%.
